Experimental findings from PubChem BioAssay (Tox21) are described below.

SMILES strings stand for the structures. Values joined by “and” are separate entries in the source; they are usually repeats but may differ in a detail not shown here. Equal values may be shown once. Results filed as inconclusive are left out. Some structures have more than one record in an assay (separate samples or runs), and their calls can disagree. Active and inactive are the calls of the source. Calls come from the whole dose curve; as a rule, active = well fitted curve in the direction sought with a large enough effect in the repeat runs; inconclusive = weak or mixed curves; inactive = no such curve, though single readings can be large; an effect the other way counts as inactive or inconclusive.

Assay [1] can be described thus: qHTS RealTime-Glo MT Cell Viability Assay in HEK293 cells - 16 hour (AID 1224872). For activity change, negative = cytotoxicity: top concentration of the series differs between compounds. Note: nearly all actives have a fitted effect of over 50% in size. Note: potency is the fitted concentration of half-maximal effect. The procedure, abridged:
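Viability tracked continuously by luminescence as live cells reduce a prosubstrate for NanoLuc; HEK293 cells preincubated 5 h, compound-treated at 37 C, and read at 0, 8, 16, 24, 32 and 40 h.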
In general terms: Quantitative high-throughput screening tests each substance at several concentrations.

Assay [2] is described as follows: qHTS RealTime-Glo MT Cell Viability Assay in HepG2 cells - 8 hour (AID 1224873). Note: nearly all actives have a fitted effect of over 55% in size. Note: potency is the fitted concentration of half-maximal effect. A digest of the protocol: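 Real-time viability: cells seeded at 600 per well together with NanoLuc and cell-permeant prosubstrate, compounds added after 5 h incubation. Luminescence tracked at 0, 8, 16, 24, 32 and 40 h of exposure.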
The nature of assay [3]: qHTS RealTime-Glo MT Cell Viability Assay in HEK293 cells - 40 hour (AID 1224874). Note: nearly all actives have a fitted effect of over 50% in size. Note: potency is the fitted concentration of half-maximal effect. The following applies: RealTime-Glo luminescence; max response: stronger effect = lower value. A digest of the protocol:
(§1)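 Kinetic, non-lysing viability readout. Seed HEK293 (600/well) with reagent, incubate 5 h at 37 C/5% CO2, pin 23 nL compound in DMSO, incubate at 37 C, read luminescence at 0, 8, 16, 24, 32, 40 h.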

A short description of assay [4]: A CellTox Green Cytotoxicity Assay to monitor cytotoxicity in HEK293 cells - 24 hour (AID 1224875). For activity change: series mostly up to about 77 µM. Note: nearly all actives have a fitted effect of over 45% in size. Note: potency is the fitted concentration of half-maximal effect. A digest of the protocol: (§2)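 Real-time, in one plate: 600 HEK293 cells/well with dead-cell DNA dye, pinned compound after 5 h, 37 C incubation over 40 h; viable cells give no appreciable fluorescence.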
The nature of assay [5]: A CellTox Green Cytotoxicity Assay to monitor cytotoxicity in HepG2 cells - 16 hour (AID 1224876). Note: nearly all actives have a fitted effect of over 45% in size. Note: potency is the fitted concentration of half-maximal effect. The procedure, abridged:
(§3)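 Cytotoxicity was tracked as dead-cell DNA fluorescence in HepG2 cells treated with test compounds at 37 C; each time-point value comes from one kinetic series spanning 0, 8, 16, 24, 32 and 40 h.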

Assay [6] can be described thus: qHTS RealTime-Glo MT Cell Viability Assay in HepG2 cells - 32 hour (AID 1224877). Note: nearly all actives have a fitted effect of over 55% in size. Note: potency is the fitted concentration of half-maximal effect. A digest of the protocol:
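Viability was tracked continuously by NanoLuc luminescence from prosubstrate reduced by living HepG2 cells, at successive time points over 40 h of compound exposure. Cells with reagent were preincubated 5 h at 37 °C before compound addition.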

The nature of assay [7]: A CellTox Green Cytotoxicity Assay to monitor cytotoxicity in HepG2 cells - 24 hour (AID 1224878). Note: nearly all actives have a fitted effect of over 45% in size. Note: potency is the fitted concentration of half-maximal effect. The procedure, abridged: as §3
Assay [8] is described as follows: A CellTox Green Cytotoxicity Assay to monitor cytotoxicity in HepG2 cells - 40 hour (AID 1224879). Note: nearly all actives have a fitted effect of over 40% in size. Note: potency is the fitted concentration of half-maximal effect. A digest of the protocol: as §3
Assay [9] is described as follows: A CellTox Green Cytotoxicity Assay to monitor cytotoxicity in HEK293 cells - 32 hour (AID 1224881). Note: nearly all actives have a fitted effect of over 40% in size. Note: potency is the fitted concentration of half-maximal effect. A digest of the protocol: as §2
Assay [10] is described as follows: qHTS RealTime-Glo MT Cell Viability Assay in HEK293 cells - 0 hour (AID 1224880). Note: top concentration of the series differs between compounds; nearly all actives have a fitted effect of over 45% in size. The procedure, abridged: as §1
% is set by controls: 0 for no effect and ±100 for the full control effect.

On to `CCCOc1sc(C(=O)N2CCC(c3cc(CN)ccc3F)CC2)c(C)c1Br`, for which the Potency in assay [1] was 20 µM (active); in assay [2] it was 31.8 µM (active); in assay [3], 31.8 µM (active); in assay [4], 22.5 µM (active); in assay [5], 20 µM (active); in assay [6], 22.5 µM (active). In addition, the Potency in assay [7] is 20 µM (active); in [8], 15.9 µM (active); in assay [9], 31.8 µM (active).
As for `C=CC/C=C/C/C=C/C/C=C/C`, the Potency result in assay [1], in assay [2], in assay [4], in assay [5], in assay [7] and in assay [8] was “inactive” each time. Further, the Potency entry in [10] and in assay [9] was “inactive” each time. For the same molecule, the max response in assay [3] was 0% (inactive).
Take `Cc1cn[nH]c1`: the Potency entry in [1], in assay [2], in assay [4], in assay [5], in [6] and in assay [7] was “inactive” in each case. The Potency entry in [8], in assay [10] and in assay [9] was “inactive” in each case. Also, the max response in assay [3] was 7.93% (inactive).
Regarding `CC(C)(C)c1n[nH]c(=O)n(N)c1=O`, the Potency entry in [1], in [2], in assay [4], in assay [5], in [6] and in assay [8] was “inactive” throughout. The Potency result in [10] and in assay [9] was “inactive” in each case. Further, the max response in assay [3] is -0.732% (inactive).
For the molecule `CC1(C)C(=O)N(Br)C(=O)N1Br`, the Potency entry in [1], in assay [2], in assay [4], in assay [5], in assay [6] and in assay [7] was “inactive” throughout. The Potency result in assay [8], in assay [10] and in assay [9] was “inactive” in each case. Moreover, the max response in [3] was -1.21% (inactive).
For `CC(NCCC(c1ccccc1)c1ccccc1)c1ccccc1` (stereo not drawn), the Potency is 21.3 µM (active) in [1]; 21.3 µM (active) in assay [2]; 16.9 µM (active) in [3]; 21.3 µM (active) in assay [4]; 23.9 µM (active) in assay [5]; 23.9 µM (active) in [6]. Further, the Potency in assay [7] is 16.9 µM (active); in [8], 15.1 µM (active); in assay [9] it was 21.3 µM (active).
`C=CC(=C)CC/C=C(\C)CCC=C(C)C`: the activity change, negative = cytotoxicity is -2.14% [at 15.8 µM] (inactive) in assay [1] and -0.65% [at 15.8 µM] (inactive) in assay [10]. Moreover, in assay [2], the viability change, negative = cytotoxic is 1.83% [at 15.8 µM] (inactive). Moreover, in assay [3], the max response is -13.5% (inactive). Further, in assay [4], the activity change was 0.574% [at 15.8 µM, stronger effect = higher value] (inactive). The cytotoxicity increase in assay [5] is 1.01% [at 15.8 µM] (inactive); in [8] it was -0.316% [at 15.8 µM] (inactive); in assay [9], 1.9% [at 15.8 µM] (inactive). Besides, in assay [6], the activity change, negative = cytotoxic is -2.56% [at 15.8 µM] (inactive).
On to `Cc1oc(-c2ccccc2)nc1CCOc1ccc(C[C@H](Nc2ccccc2C(=O)c2ccccc2)C(=O)O)cc1`, for which the Potency result in assay [1], in assay [2], in assay [4], in assay [5], in assay [6] and in assay [10] was “inactive” each time. Further, in assay [9], the Potency entry is “inactive”. The max response in assay [3] was 0.495% (inactive).
For the molecule `O=S(=O)(O)c1cc(S(=O)(=O)O)c2ccc3c(S(=O)(=O)O)cc(S(=O)(=O)O)c4ccc1c2c43`, the activity change, negative = cytotoxicity in [1] was 1.53% [at 15.8 µM] (inactive); in assay [10], 3.1% [at 15.8 µM] (inactive). Moreover, the viability change, negative = cytotoxic in assay [2] was 0.921% [at 15.8 µM] (inactive). Also, the max response in [3] is 2.05% (inactive). Also, in assay [4], the activity change is -0.396% [at 15.8 µM, stronger effect = higher value] (inactive). The cytotoxicity increase in [5] was -4.69% [at 15.8 µM] (inactive); in assay [8], -11.4% [at 15.8 µM] (inactive); in [9], -1.7% [at 15.8 µM] (inactive). The cytotoxicity in [7] is -8.46% [at 15.8 µM] (inactive).
As to `O=C=NCc1cccc(CN=C=O)c1`, the activity change, negative = cytotoxicity in assay [1] was 2.12% [at 15.8 µM] (inactive); in assay [10], 5.7% [at 15.8 µM] (inactive). Also, the viability change, negative = cytotoxic in assay [2] is 3.05% [at 15.8 µM] (inactive). Moreover, in assay [3], the max response is 3.93% (inactive). Further, the activity change in [4] was -11.7% [at 15.8 µM, stronger effect = higher value] (inactive). Also, the cytotoxicity increase in assay [5] was 2.28% [at 15.8 µM] (inactive); in assay [8] it was -0.536% [at 15.8 µM] (inactive); in assay [9], -11.9% [at 15.8 µM] (inactive). For the same molecule, the activity change, negative = cytotoxic in assay [6] was 0.5% [at 15.8 µM] (inactive).
`COC(=O)CC(C)CCC=C(C)C` (stereo not drawn): the Potency entry in assay [1], in assay [2], in assay [4], in assay [5], in assay [7] and in assay [8] was “inactive” each time. The Potency entry in assay [10] and in assay [9] was “inactive” in each case. Further, the max response in assay [3] was 7.75% (inactive).
Turning to `CCC(C)C(=O)OC` (stereo not drawn), the Potency entry in assay [1], in assay [2], in assay [4], in assay [5], in assay [7] and in assay [8] was “inactive” throughout. Besides, the Potency result in assay [10] and in assay [9] was “inactive” each time. The max response in assay [3] was 4.5% (inactive).
`CCCC(C)CCC(C)=O` (stereo not drawn): the Potency entry in assay [1], in assay [2], in assay [4], in assay [5], in assay [6] and in assay [7] was “inactive” in each case. Besides, the Potency result in assay [8], in assay [10] and in [9] was “inactive” throughout. For the same molecule, the max response in [3] is 12.6% (inactive).
With `CC1=CP(=O)(c2ccccc2)CC1` (stereo not drawn), the Potency result in assay [1], in assay [2], in [4], in assay [5], in assay [6] and in [7] was “inactive” in each case. In addition, the Potency result in [10] and in assay [9] was “inactive” in each case. Besides, the max response in assay [3] was 9.74% (inactive).
For the molecule `CN1[C@@H]2CC[C@H]1CC(OC(=O)C(CO)c1ccccc1)C2` (stereo partly drawn), the Potency entry in assay [1], in assay [2], in [4], in [5], in assay [6] and in assay [8] was “inactive” each time. Besides, the Potency result in assay [10] and in assay [9] was “inactive” throughout. Further, the max response in assay [3] is -0.934% (inactive) and 16.5% (inactive).
Turning to `CCC1(c2cnc[nH]2)Cc2ccccc2C1`, the Potency result in assay [1], in assay [2], in assay [4], in assay [5], in assay [7] and in [8] was “inactive” each time. Further, the Potency entry in [10] and in [9] was “inactive” throughout. Also, the max response in assay [3] is -4.11% (inactive).
For `CCCCCCCCCCCCCCNCCO`, the Potency in assay [1] is 21.3 µM (active); in assay [2], 19 µM (active); in assay [3], 12 µM (active); in assay [4], 19 µM (active); in [5] it was 10.7 µM (active); in assay [6], 10.7 µM (active). Further, the results for the Potency in [7], in assay [8] and in [9] were 7.56 µM (active), 7.56 µM (active) and 19 µM (active), respectively.
With `CCCCCCCOC(=O)c1ccc(O)cc1`, the Potency was 24.6 µM (active) and 21.9 µM (active) in assay [1]; 24.6 µM (active) and 19.5 µM (active) in assay [3]; “inactive and 38.9 µM (active)” in assay [5]; 24.5 µM (active) in assay [8]. In addition, the Potency result in [2], in assay [4], in assay [6], in assay [10] and in [9] was “inactive” each time.
Turning to `CC1=C(/C=C/C(C)=C/C=C/C(C)=C/C(=O)Nc2ccc(O)cc2)C(C)(C)CCC1`, the Potency was 796 nM (active) and 477 nM (active) in [1]; “inactive and 23.9 µM (active)” in [2]; 893 nM (active) and 425 nM (active) in assay [3]; “inactive and 26.8 µM (active)” in [6]; 50.2 µM (active) and 23.9 µM (active) in assay [8]. Further, the Potency entry in [4], in assay [5], in [10] and in assay [9] was “inactive” in each case.
Consider `CN(C)CCN1CCOCC1`, for which the Potency entry in [1], in assay [2], in [4], in [5], in assay [6] and in assay [7] was “inactive” in each case. The Potency result in assay [8], in [10] and in assay [9] was “inactive” in each case. Moreover, the max response in [3] is 7.62% (inactive).
